# PubChem BioAssay
# Activity calls are given as the source filed them.
# Tests used:
# Albumin (Bos taurus) = Albumin (Bos taurus) (UniProt P02769); experiment: compounds binding labelled BSA control protein – biochemical, small-molecule microarray, Alexa647 label, 635/667 nm fluorescence, artefact control for SMM control protein annotation, profiling panel (AID 1118); conditions: BSA-A647 binding, fluorescence 635 nm, higher = more signal;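 note: score merges 667 nm emission intensity and signal-to-noise per printed compound spot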
# Chain of Albumin (Bos taurus) (P02769 whole entry, looked up): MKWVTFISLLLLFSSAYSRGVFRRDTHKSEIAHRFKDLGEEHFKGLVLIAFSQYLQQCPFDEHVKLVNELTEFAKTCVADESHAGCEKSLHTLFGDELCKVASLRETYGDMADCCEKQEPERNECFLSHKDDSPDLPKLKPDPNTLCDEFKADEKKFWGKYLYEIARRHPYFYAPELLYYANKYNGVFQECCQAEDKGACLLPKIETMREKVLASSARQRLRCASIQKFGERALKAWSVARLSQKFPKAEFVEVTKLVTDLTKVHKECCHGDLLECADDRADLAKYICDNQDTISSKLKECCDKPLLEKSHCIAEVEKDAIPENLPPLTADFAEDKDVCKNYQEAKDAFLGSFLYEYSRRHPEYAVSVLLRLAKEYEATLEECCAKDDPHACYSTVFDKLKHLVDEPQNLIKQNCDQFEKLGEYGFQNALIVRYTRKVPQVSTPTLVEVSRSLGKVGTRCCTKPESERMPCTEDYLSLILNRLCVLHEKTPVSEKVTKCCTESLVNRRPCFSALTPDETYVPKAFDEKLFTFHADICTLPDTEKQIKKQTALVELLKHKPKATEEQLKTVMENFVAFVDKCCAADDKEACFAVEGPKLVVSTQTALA
# [1] = probe aXIP binding to arrayed compounds – biochemical, NeuroSMM set, 635/667 nm fluorescence, primary screen (AID 1119); conditions: small-molecule microarray, higher = more signal, called active from +8 up or from −8 down;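 note: probe is the protein aXip251-270 applied at 1 µg/mL to compound-printed slides; binding of probe to printed compounds measured as 667 nm fluorescence plus signal to noise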
# [2] = probe aNOTCH3 binding on compound microarray – biochemical, small-molecule microarray, 635/667 nm fluorescence, primary screen (AID 1120); conditions: higher = more signal;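 note: probe is a biotin-tagged antibody raised against NOTCH3 rather than NOTCH3 protein; score merges spot fluorescence near 667 nm with spot signal to noise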
# [3] = probe aNOTCH2 binding on compound microarray – biochemical, small-molecule microarray, 635/667 nm fluorescence, primary screen (AID 1121); conditions: higher = more signal;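 note: score merges feature fluorescence read at 667 nm with its signal to noise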
# [4] = target: Carbonic anhydrase 2 (Homo sapiens) (UniProt P00918); experiment: compounds binding carbonic anhydrase 2 – biochemical, small-molecule microarray, Alexa647-labelled CAII, profiling panel (AID 1122); conditions: CAII-A647 binding fluorescence, higher = more signal
# [5] = COS7 lysate on small-molecule microarray, probe aHis, 635 nm (AID 1123); conditions: COS7 cell lysate, fluorescence, higher = more signal;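 note: z-score combines 667nm fluorescence intensity with signal-to-noise per printed compound spot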
# [6] = probe aLAP1 signal on lysate-treated microarray – cell lysate, small-molecule microarray, COS7 lysate, primary screen (AID 1124); conditions: probe aLAP1, fluorescence, higher = more signal;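 note: lysate comes from COS7 cells expressing LAP1 and is applied at 0.3 µg/mL; score merges spot fluorescence near 667 nm with signal-to-noise over triplicate slides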
# Sam68 (KHDRBS1) = experiment: compounds binding KHDRBS1 protein – biochemical, small-molecule microarray, 635 nm fluorescence, primary screen (AID 1125); conditions: higher = more signal;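 note: score merges 667 nm channel intensity with signal to noise over triplicate slides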
# [7] = tested on: Chordin-like protein 2 (CHRDL2); experiment: compounds binding chordin-like 2 – biochemical, small-molecule microarray, 635 nm fluorescence, primary screen (AID 1126); conditions: fluorescence 635 nm, higher = more signal;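 note: printed compound slides probed with Chrdl2 protein at 4 µg/mL for 1 h at 4 C; score merges 667 nm emission intensity with signal to noise over three replicate slides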
# [8] = target: Concanavalin-A (Canavalia ensiformis) (UniProt P02866); experiment: compounds binding concanavalin A lectin – biochemical, small-molecule microarray, Alexa647 label, 635 nm, artefact control for SMM control protein annotation, primary screen (AID 1127); conditions: ConA-A647 binding fluorescence, higher = more signal;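 note: z combines 667 nm emission intensity with signal-to-noise across three replicate slides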
# Chain of Concanavalin-A (Canavalia ensiformis) (P02866 whole entry, looked up): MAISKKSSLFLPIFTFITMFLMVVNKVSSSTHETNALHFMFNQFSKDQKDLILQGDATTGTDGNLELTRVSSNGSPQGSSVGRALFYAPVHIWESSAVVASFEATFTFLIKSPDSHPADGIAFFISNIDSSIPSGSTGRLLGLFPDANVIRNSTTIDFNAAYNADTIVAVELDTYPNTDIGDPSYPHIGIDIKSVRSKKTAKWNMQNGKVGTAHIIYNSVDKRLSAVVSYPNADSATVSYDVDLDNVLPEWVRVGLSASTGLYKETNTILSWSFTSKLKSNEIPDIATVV
SMILES,composite z-score (Albumin (Bos taurus)),composite Z-score [1],composite z-score [2],composite z-score [3],composite z-score [4],composite z-score [5],composite z-score [6],composite z-score (Sam68 (KHDRBS1)),composite z-score [7],composite z-score [8]
CCCCC=C[C@@H](NC(=O)c1ccccc1)c1ccccc1,0.943,-0.176 (inactive),0.354,-0.0785,0.561,2.62,0.172,1.26,-0.621,1.08
CCCCC(=O)N(CCN1CCOCC1)[C@@H]1CC(C(=O)NCCO)=C[C@H](Oc2c(I)cc(CO)cc2OC)[C@H]1O,-0.365,-0.18 (inactive),-0.163,-0.185,-0.142,-0.463,-0.265,0.593,0.459,0.331
NC(=O)[C@H]1[C@@H]2C(=O)O[C@@H](c3ccccc3)[C@@H](c3ccccc3)N2[C@@H](c2ccc(O)cc2)[C@]12C(=O)Nc1ccccc12,0.295,0.355 (inactive),-0.307,-0.173,0.769,-0.115,0.0182,-0.783,-1.22,-0.411
C=CCN1C(=O)[C@]2(O[C@H](CCO)[C@@H]([Si](C)(C)c3ccc(OC)cc3)[C@@H]2C)c2cc(N3C(=O)COc4ccccc43)ccc21,0.427,0.0421 (inactive),0.0039,-0.175,0.418,0.751,0.78,0.804,-0.153,0.919
CCCCCCCCCCC(O)C1C=CC2C(=O)N(C)C(=O)C2N1Nc1cc(OC)c(OC)c(OC)c1 (stereo not given),0.869,0.776 (inactive),-0.125,-0.0521,0.0172,1.44,0.148,-0.383,-1.3,0.245
CC(C)[Si]1(C(C)C)OCc2cc(-c3ccc(-c4ccc(Cl)c(Cl)c4)o3)nc(CCc3ccccc3)c21,-0.176,0.182 (inactive),-0.0362,-0.171,0.384,0.587,0.112,-0.0975,0.0164,-0.843
C=C[C@@H](C)[C@H](O)c1ccc(OCCO)cc1,0.189,0.0275 (inactive),-0.529,-0.206,0.799,0.28,-0.343,-0.885,-0.49,-1.01
O=C1N[C@@H](Cc2ccccc2)C(=O)N2[C@@H]1C[C@@H](C(=O)O)[C@H]2c1ccc(O)cc1,0.145,0.84 (inactive),0.428,0.0712,0.757,1.33,0.341,0.754,1.1,1.01
O=C(CS)NCCCCCCNC(=O)[C@@H]1C[C@@H]2C(=O)NCC(=O)N2[C@@H]1c1ccc(O)cc1,0.166,0.549 (inactive),-0.397,-0.183,0.68,2.94,-0.136,-0.477,-0.134,-0.434
C=CCNC(=O)[C@H]1[C@@H]2C(=O)O[C@@H](c3ccccc3)[C@@H](c3ccccc3)N2[C@@H](c2ccc(O)cc2)[C@]12C(=O)N(C(=O)OCCOC)c1ccc(C#CCC(C(=O)OC)C(=O)OC)cc12,0.675,1.04 (inactive),0.0904,-0.154,0.378,2.05,0.775,1.3,0.822,0.96
COC(=O)[C@@]1(Cc2ccccc2)[C@H]2c3cc(C(=O)N4CCCC4)n(CCSCCO)c3C[C@H]2CN1C(=O)c1ccccc1,1.05,-0.176 (inactive),0.543,0.187,0.841,3.57,1.22,1.12,-0.997,0.554
[N-]=[N+]=NCc1ccccc1C[C@]1(C(=O)N2CCOCC2)COC(c2ccc(OCCCO)cc2)=N1,0.754,-0.592 (inactive),0.139,0.126,0.71,0.969,0.262,1.22,-0.202,0.468
C=CCC(OC(C)=O)[C@@H]1[C@@H](N(Cc2cccc3ccccc23)C(=O)c2ccc(-c3ccccc3)cc2)c2cc(OCCCO)ccc2N1C(=O)c1ccc(-c2ccccc2)cc1 (stereo not given in full),-0.0811,-0.646 (inactive),-0.0647,-0.0294,0.255,0.384,0.205,-0.225,-0.046,-0.441
O=C1[C@@H]2[C@@H](CC(COc3ccccc3)=C3[C@@H](CCc4ccccc4)OB(O)C[C@@H]32)C(=O)N1Cc1ccccc1,-0.0421,0.196 (inactive),0.0242,-0.13,0.413,0.782,0.111,-0.258,0.139,0.0019
COc1cc2c(cc1O)C(c1cccs1)N(Cc1sc3ccccc3c1Cl)CC2 (stereo not given),0.931,-0.818 (inactive),0.173,0.0294,0.587,2.04,1.17,1.3,0.613,1.07
CN1C(=O)C2C=CC(C(O)c3ccc(I)cc3)N(Nc3ccccc3)C2C1=O (stereo not given),0.939,0.412 (inactive),0.323,-0.0389,0.547,1.91,0.595,1.14,0.569,1.15
CCCNC(=O)[C@@]1(Sc2ccc(C)cc2)CC(=O)N(C2CCCCC2)[C@@H]1c1ccc(CO)cc1I,0.207,0.73 (inactive),-0.147,-0.132,0.439,1.47,0.207,0.65,-0.501,0.298
C=CCC(OC(C)=O)[C@@H]1[C@@H](N(Cc2ccc(-c3ccccc3)cc2)C(=O)Cc2ccc(F)cc2)c2cc(OCCCO)ccc2N1C(=O)Cc1ccc2ccccc2c1 (stereo not given in full),0.232,-0.34 (inactive),-0.0931,-0.046,0.244,1.29,0.201,-0.869,-0.353,-0.474
C=CCN1C(=O)[C@@]2(O[C@@H](CCO)[C@H]([Si](C)(C)c3ccc(OC)cc3)[C@H]2C)c2cc(N3CCOC3=O)ccc21,0.729,0.0117 (inactive),-0.0647,-0.127,0.483,-0.617,0.155,0.329,-0.403,0.993
CCOC(=O)C1=C[C@@H](C(C)(C)C)N(S(=O)(=O)c2ccc(C)cc2)[C@H]1c1cccc(Cl)c1,0.91,-0.244 (inactive),0.0311,-0.037,0.232,1.15,0.596,1.3,0.0761,1.11
C=CCN1C(=O)[C@]2(O[C@H](CCO)[C@@H]([Si](C)(C)c3ccc(OC)cc3)[C@@H]2C)c2cc(NC(=O)c3ccc(OC)cc3)ccc21,-0.296,0.0866 (inactive),-0.0017,-0.108,0.216,0.13,0.0305,1.04,0.878,0.689
C[C@]1(C(=O)NCC(F)(F)F)c2ccccc2C(=O)N(Cc2ccccc2)[C@H]1c1ccc(CO)cc1,-1.14,-0.222 (inactive),-0.221,-0.123,0.448,-0.145,0.498,-1.22,-1.7,0.0038
